Drawing on PubChem BioAssay, this text covers z-score and composite z-score for 13 molecules.

The structures appear in SMILES notation. Calls of active or inactive are those of the source.

Experiment [1] is described as follows: optical density shifts of acrAB sulA E. coli – strain DRC41, OD650, 48 h, E. coli filamentation inducer project, primary screen (AID 1152).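 Further: E. coli MC1000 strain DRC41 lacking acrAB efflux pump and sulA.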 The conditions noted are these: higher = more signal, called active from +8 up or from −8 down.
Experiment [2] can be described thus: probe aLefty1 binding on compound microarray – biochemical, small-molecule microarray, 635/667 nm fluorescence, primary screen (AID 1153).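 Further: score merges spot fluorescence with signal-to-noise ratio from the scanned slide images.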 The conditions noted are these: higher = more signal.
Experiment [3] is described as follows: plasmodial surface anion channel blockers, osmotic lysis – cell-based, P. falciparum Indochina, OD700, 1 h, primary screen (AID 1154). The settings on record: P. falciparum Indochina infected RBC osmotic lysis, higher = more signal, called active from +8 up or from −8 down.
A short description of experiment [4]: plasmodial surface anion channel blockers, osmotic lysis – cell-based, P. falciparum Indochina, OD700, 2 h, primary screen (AID 1155).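 Further: lysis reports solute entry through the parasite surface anion channel PSAC.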 The settings on record: P. falciparum Indochina infected erythrocytes, higher = more signal, called active from +8 up or from −8 down.
Experiment [5] in a line: changes in parasitized red cell lysis, either direction – P. falciparum Indochina, OD700, 3 h, PSAC antagonist project, primary screen (AID 1156). The conditions noted are these: P. falciparum-infected erythrocytes, osmotic lysis, higher = more signal, called active from +8 up or from −8 down.
The nature of experiment [6]: plasmodial surface anion channel blockers, osmotic lysis – cell-based, P. falciparum Indochina, OD700, 18 h, primary screen (AID 1157). The conditions noted are these: P. falciparum Indochina infected erythrocytes, osmotic lysis OD700, 18 h; higher = more signal, called active from +8 up or from −8 down.
Experiment [7] in a line: S6 kinase pathway phospho-S6 level changes – cell-based, A549, cytoblot, luminescence, serum-stimulated, primary screen (AID 1158).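 Further: serum-stimulated A549 lung adenocarcinoma cells; signal is phosphorylated S6 detected by cytoblot immunostaining with HRP secondary.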 The conditions noted are these: 5 h, higher = more signal.
For experiment [8], the target named is NADPH oxidase 2 (Homo sapiens) (UniProt P04839). The experiment in a line: compounds shifting NOX2 Amplex Red fluorescence – cell-based, HEK293-NOX2, PMA-stimulated, NOX inhibitor project, primary screen (AID 1159). Further: test concentration not given here. The conditions noted are these: 45 min, higher = more signal, called active from +8 up or from −8 down.
Sequence of NADPH oxidase 2 (Homo sapiens) (P04839 whole entry, looked up): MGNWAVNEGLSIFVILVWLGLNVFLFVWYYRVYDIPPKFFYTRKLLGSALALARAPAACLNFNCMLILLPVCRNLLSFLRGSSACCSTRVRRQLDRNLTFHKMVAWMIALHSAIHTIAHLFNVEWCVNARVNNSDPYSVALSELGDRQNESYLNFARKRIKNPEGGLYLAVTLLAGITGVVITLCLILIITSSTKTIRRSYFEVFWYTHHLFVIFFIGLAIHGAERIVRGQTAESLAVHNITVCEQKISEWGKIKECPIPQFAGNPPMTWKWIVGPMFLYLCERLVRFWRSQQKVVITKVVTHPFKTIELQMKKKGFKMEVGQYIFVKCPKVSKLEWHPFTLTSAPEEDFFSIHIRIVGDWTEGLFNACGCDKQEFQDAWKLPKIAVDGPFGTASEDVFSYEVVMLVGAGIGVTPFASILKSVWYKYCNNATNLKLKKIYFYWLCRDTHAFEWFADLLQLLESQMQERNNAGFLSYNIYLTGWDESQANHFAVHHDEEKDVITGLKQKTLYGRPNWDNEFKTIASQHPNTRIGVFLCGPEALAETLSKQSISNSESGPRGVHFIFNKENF
Experiment [9] concerns the target NADPH oxidase 4 (Homo sapiens) (UniProt Q9NPH5). The experiment in a line: compounds shifting NOX4 Amplex Red fluorescence – cell-based, HEK293-NOX4, tetracycline-induced, NOX inhibitor project, primary screen (AID 1160). The settings on record: HEK293-NOX4, Amplex Red H2O2 fluorescence, 45 min; higher = more signal, called active from +8 up or from −8 down.
Experiment [10] deals with NADPH oxidase 5 (Homo sapiens) (UniProt Q96PH1). The experiment in a line: compounds shifting NOX5 Amplex Red fluorescence – cell-based, HEK293-NOX5, NOX inhibitor project, primary screen (AID 1161). The conditions noted are these: HEK293-NOX5, ionomycin, 45 min, higher = more signal.
Sequence of NADPH oxidase 5 (Homo sapiens) (Q96PH1 whole entry, looked up): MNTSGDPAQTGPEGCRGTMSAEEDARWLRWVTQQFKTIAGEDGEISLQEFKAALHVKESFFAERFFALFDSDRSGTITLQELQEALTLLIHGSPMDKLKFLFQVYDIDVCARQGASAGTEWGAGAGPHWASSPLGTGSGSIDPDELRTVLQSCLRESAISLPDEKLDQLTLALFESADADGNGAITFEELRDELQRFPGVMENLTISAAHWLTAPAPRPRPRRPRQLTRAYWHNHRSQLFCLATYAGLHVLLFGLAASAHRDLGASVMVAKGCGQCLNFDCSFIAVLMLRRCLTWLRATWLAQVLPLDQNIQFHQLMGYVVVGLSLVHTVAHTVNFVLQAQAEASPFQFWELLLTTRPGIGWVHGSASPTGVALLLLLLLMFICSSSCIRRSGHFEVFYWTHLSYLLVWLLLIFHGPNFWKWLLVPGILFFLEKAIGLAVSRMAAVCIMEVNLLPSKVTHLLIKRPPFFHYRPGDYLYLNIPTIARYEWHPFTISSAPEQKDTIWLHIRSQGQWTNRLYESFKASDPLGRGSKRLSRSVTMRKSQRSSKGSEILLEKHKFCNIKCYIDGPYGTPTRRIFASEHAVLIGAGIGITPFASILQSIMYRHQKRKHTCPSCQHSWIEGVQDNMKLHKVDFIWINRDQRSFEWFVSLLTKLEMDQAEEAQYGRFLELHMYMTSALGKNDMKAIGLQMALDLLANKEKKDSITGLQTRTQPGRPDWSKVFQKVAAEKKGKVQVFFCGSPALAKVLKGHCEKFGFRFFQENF

Sequence of NADPH oxidase 4 (Homo sapiens) (Q9NPH5 whole entry, looked up): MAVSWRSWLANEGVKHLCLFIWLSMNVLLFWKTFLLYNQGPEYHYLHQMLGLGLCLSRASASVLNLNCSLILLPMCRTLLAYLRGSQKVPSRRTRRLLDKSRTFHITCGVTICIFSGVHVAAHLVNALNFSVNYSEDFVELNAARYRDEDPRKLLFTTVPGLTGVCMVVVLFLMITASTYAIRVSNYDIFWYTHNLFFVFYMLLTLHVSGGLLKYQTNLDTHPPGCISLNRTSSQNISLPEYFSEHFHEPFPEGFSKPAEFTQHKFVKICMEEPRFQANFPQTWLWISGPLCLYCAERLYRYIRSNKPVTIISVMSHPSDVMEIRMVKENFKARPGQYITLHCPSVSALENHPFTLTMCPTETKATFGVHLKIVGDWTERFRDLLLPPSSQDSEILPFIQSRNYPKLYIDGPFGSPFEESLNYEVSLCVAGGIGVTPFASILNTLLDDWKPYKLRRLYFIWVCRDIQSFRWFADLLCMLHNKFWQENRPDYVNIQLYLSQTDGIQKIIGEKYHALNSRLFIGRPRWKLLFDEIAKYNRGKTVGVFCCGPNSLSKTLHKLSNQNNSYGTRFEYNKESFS

For `CCCCCCc1nc(CCCc2cc3c(c(CCCCCC)n2)[Si](C(C)C)(C(C)C)OC3)cc2c1[Si](C(C)C)(C(C)C)OC2`, the z-score in experiment [1] is -0.613 (inactive); in experiment [3], 0.611 (inactive); in experiment [4] it was -1.07 (inactive); in [5], 0.695 (inactive); in experiment [6] it was -1.72 (inactive); in experiment [7] it was 0.62. In addition, the z-score in experiment [8] is -3.69 (inactive); in [9], -1.13 (inactive); in experiment [10], -3.41. Further, in experiment [2], the composite z-score amounted to 0.13.
With `COc1ccc([Si](C)(C)[C@@H]2[C@@H](CC(=O)N(CCO)Cc3ccccc3)O[C@]3(C(=O)N(C)c4ccccc43)[C@H]2C)cc1`, the z-score in experiment [1] is -0.733 (inactive); in experiment [3] it was 11.8 (active); in [4], 2.07 (inactive); in experiment [5], -0.87 (inactive); in experiment [6], 0.57 (inactive); in experiment [7], 0.388. Further, the z-score in experiment [8] was 0.406 (inactive); in [9] it was 0.965 (inactive); in [10], -1.21. For the same molecule, the composite z-score in experiment [2] was 0.31.
Consider `O=C1OCCC=C[C@H]2OC34C=CCN(Cc5ccccc5)C(=O)[C@H]3N(CCCO)C(=O)[C@@H]4C12` (stereo not given in full), for which the z-score is 2.94 (inactive) in [1]; 0.64 (inactive) in experiment [3]; -0.306 (inactive) in [4]; 0.739 (inactive) in experiment [5]; -0.996 (inactive) in experiment [6]; 0.84 in experiment [7]. Moreover, the z-score in [8] is -1.96 (inactive); in experiment [9] it was -2.93 (inactive); in [10], -3.28. In addition, in [2], the composite z-score is -0.101.
Regarding `COC(=O)C1=CC(CCCO)=CC(C2CC2)N(Cc2sc3ccccc3c2Cl)C=C1C(=O)OC` (stereo not given), the z-score in experiment [1] was -0.899 (inactive); in [3] it was 10.6 (active); in experiment [4], 2.09 (inactive); in [5] it was 0.901 (inactive); in [6], 1.23 (inactive); in experiment [7] it was -0.18. The figures for the z-score in experiment [8], in experiment [9] and in experiment [10] were -0.986 (inactive), -1.76 (inactive) and 0.19, respectively. In [2], this molecule gave a composite z-score of 0.335.
As for `CN(C)C(=O)[C@]1(CCC(=O)OC(C)(C)C)N=C(c2ccc(OCCCO)cc2)O[C@@H]1c1ccccc1N=[N+]=[N-]`, the z-score is 0.761 (inactive) in experiment [1]; 31 (active) in [3]; 29.8 (active) in experiment [4]; 1.37 (inactive) in experiment [5]; 2.34 (inactive) in experiment [6]; -0.294 in [7]. Further, the figures for the z-score in experiment [8], in experiment [9] and in experiment [10] were -4.53 (inactive), -0.32 (inactive) and -1.98, respectively. The composite z-score in [2] came to 1.33.
Consider `CN(C)CCCCNC(=O)[C@H]1C[C@H]2C(=O)N[C@@H](Cc3ccccc3)C(=O)N2[C@H]1c1ccc(O)cc1`, for which the z-score is 1.22 (inactive) in experiment [1]; -0.0717 (inactive) in [3]; -0.63 (inactive) in experiment [4]; 0.347 (inactive) in experiment [5]; -0.512 (inactive) in [6]; 0.403 in experiment [7]. For the same molecule, the z-score in experiment [8] is -1.35 (inactive); in experiment [9], -1.66 (inactive); in [10] it was -3.92. The same molecule gave a composite z-score in experiment [2] of 0.0161.
Turning to `CS(=O)(=O)CCOC(=O)C1=CC(c2ccc(CO)cc2)=CC(C2CC2)N(Cc2cc3c(cc2Br)OCO3)C=C1C(=O)OCCS(C)(=O)=O` (stereo not given), the z-score in experiment [1] is -1.9 (inactive); in [3], 17.2 (active); in experiment [4], 3.22 (inactive); in [5], 0.904 (inactive); in experiment [6], 1.29 (inactive); in experiment [7], 0.376. Also, the z-score in experiment [8] was -1.77 (inactive); in [9], -0.749 (inactive); in [10] it was -2.03. Further, in experiment [2], the composite z-score amounted to 0.199.
As to `COC(=O)c1ccc(C(O)C2C=CC3C(=O)N(C)C(=O)C3N2NC(=O)OC(C)(C)C)o1` (stereo not given), the z-score is -1.31 (inactive) in [1]; 0.146 (inactive) in [3]; 0.52 (inactive) in experiment [4]; -0.46 (inactive) in experiment [5]; 0.533 (inactive) in experiment [6]; -0.785 in experiment [7]. The z-score was -0.786 (inactive) in experiment [8], -0.929 (inactive) in experiment [9] and 0.396 in experiment [10]. In addition, in [2], the composite z-score was 0.0622.
`O=C1N(CCS(=O)(=O)c2ccccc2)c2ccccc2C[C@@]12COC(c1ccc(OCCCO)cc1)=N2`: the z-score is -2.43 (inactive) in [1]; 23.6 (active) in experiment [3]; 8.71 (active) in experiment [4]; 2.58 (inactive) in experiment [5]; 0.764 (inactive) in experiment [6]; -0.616 in [7]. Also, the z-score was 0.759 (inactive) in experiment [8], 1.04 (inactive) in experiment [9] and -0.312 in experiment [10]. The molecule also yielded a composite z-score in [2] of 0.0804.
For `COC(=O)[C@@]1(Cc2ccccc2)[C@H]2c3cc(C(=O)N(C)C)n(Cc4cc(C)n(C)n4)c3C[C@H]2CN1C(=O)c1ccccc1`, the z-score is -1.85 (inactive) in experiment [1]; 1.11 (inactive) in experiment [3]; 0.234 (inactive) in experiment [4]; 0.452 (inactive) in [5]; 0.396 (inactive) in experiment [6]; 0.251 in experiment [7]. Besides, the z-score was 0.904 (inactive) in [8], -0.925 (inactive) in experiment [9] and -2.11 in [10]. This molecule also showed a composite z-score in experiment [2] of 0.33.
On to `COCCOC(=O)N1C(=O)[C@@]2(c3cc(C#CCC(C(=O)OC)C(=O)OC)ccc31)[C@H](c1ccc(O)cc1)N1[C@H](c3ccccc3)[C@H](c3ccccc3)OC(=O)[C@H]1[C@@H]2C(N)=O`, for which the z-score in experiment [1] was -0.648 (inactive); in experiment [3], 9.52 (active); in [4], 1.33 (inactive); in experiment [5], 0.0021 (inactive); in experiment [6], 0.213 (inactive); in experiment [7], -0.185. Besides, the z-score in experiment [8] is 1.4 (inactive); in [9], 0.525 (inactive); in [10], 1.14. For the same molecule, in experiment [2], the composite z-score was found to be 0.245.
In the case of `COc1ccc(C(=O)Nc2cccc(CN3C(=O)[C@@]4(O[C@@H](CCn5cc(CCO)nn5)[C@H]([Si](C)(C)c5ccc(OC)cc5)[C@H]4C)c4ccccc43)c2)cc1`, the z-score is -2.23 (inactive) in experiment [1]; 13.4 (active) in experiment [3]; 2.74 (inactive) in experiment [4]; 0.318 (inactive) in experiment [5]; 1.26 (inactive) in [6]; -0.782 in experiment [7]. For the same molecule, the z-score in experiment [8] is -3.75 (inactive); in [9] it was -0.389 (inactive); in [10], 2.37. Besides, the composite z-score in [2] amounted to 0.223.
Take `C=CCNC(=O)[C@@H]1[C@H]2C(=O)O[C@H](c3ccccc3)[C@H](c3ccccc3)N2[C@H](c2ccccc2OCCO)[C@@]12C(=O)Nc1ccc(C#CC3=CCCCC3)cc12`: the z-score is 1.51 (inactive) in experiment [1]; 1.78 (inactive) in [3]; -0.144 (inactive) in experiment [4]; -0.458 (inactive) in [5]; 0.0442 (inactive) in [6]; 2.36 in experiment [7]. In addition, the z-score in experiment [8] was 0.646 (inactive); in experiment [9] it was -1.35 (inactive); in [10], -4.4. In addition, in [2], the composite z-score stood at 0.454.
